Pf growth 96h – P. falciparum growth inhibition at 96 hours; 6.9% of 320,000 active; P. falciparum luciferase reporter growth, 96 h; Potency, µM (top dose mostly 28.7 µM), most hits filed as inhibitors
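Erythrocytes infected with luciferase-expressing P. falciparum were dispensed at 2% hematocrit and 0.05% parasitemia (final), then incubated with compounds 96 hours at 37 C in 5% CO2. Luminescence after detection reagent addition reported growth.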
Pf growth 48h – inhibits P. falciparum growth in the first generation, 48 h; P. falciparum luciferase growth in erythrocytes, 48 h; Potency, µM (top dose mostly 28.7 µM), most hits filed as inhibitors; 5.9% of 310,000 active
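First compound was added to culture medium, then infected red cells at 0.1% parasitemia and 2% hematocrit (final). After incubation at 37 C under 5% CO2, luciferase detection reagent was dispensed and light output recorded.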
Shiga toxin inh – inhibitors of Shiga toxin in Vero cells. Vero cells, Shiga toxin protein synthesis inhibition reporter. inhibition, % at 38.7 µM. 9.2% of 290,000 active. AID 2315; in the data active = inhibition mostly above about 28%, no sharp cut-off; inactive = mostly below about 43%
CHX counter – counter-screen hit for Shiga toxin inhibitors, cycloheximide. max response, %. AID 2314. 12% of 300,000 active. cell reporter, cycloheximide protein synthesis inhibition counterscreen; in the data active = max response mostly above about 13%, no sharp cut-off; inactive = mostly below about 14%; also: read at 38.3 µM for the half of the compounds with a filed dose
A number is an active result; [ ] = another dose, or the depositor's remark. A selection: hits, their analogues and other compounds. The true share with any hit is near 21%. Unless noted, calls follow the shape of the dose curve; as a rule, active = well fitted inhibition curve with a large enough effect; inconclusive = small, poorly fitted or top-dose-only effect, or another doubt; inactive = no such curve, though single readings can be large or run the other way.

Screening CC(C)(C)C1CCc2c(sc(NC(=O)c3ccco3)c2C(N)=O)C1 (stereo not drawn) returned Pf growth 96h inconclusive, Pf growth 48h inactive, Shiga toxin inh inactive and CHX counter 15.
Screening COc1cc2c(cc1NC(=S)Nc1cccc(C(F)(F)F)c1)oc1ccccc12 returned Pf growth 48h inconclusive, Shiga toxin inh inactive and CHX counter inactive.
COc1cc(SC)ccc1C(=O)Nc1ccc(Cl)cn1 was read as Pf growth 96h inconclusive, Pf growth 48h inactive, Shiga toxin inh 77 and CHX counter 33.
`CCCCOc1ccc(C2NC(=O)NC(C)=C2C(C)=O)cc1OCC` (stereo not drawn) gave Pf growth 96h inactive[5.75 µM], Pf growth 48h inconclusive, Shiga toxin inh inactive and CHX counter inactive.
COCC(C)NS(=O)(=O)c1ccc(NC(=O)C(Cc2ccccc2)NC(N)=O)cc1 (stereo not drawn) was read as Pf growth 96h inactive, Pf growth 48h inactive, Shiga toxin inh inactive and CHX counter inactive.
For CN(C)NC1=CC(=[N+]2CCCC2)CC(C)(C)C1 the results were Pf growth 96h inconclusive, Pf growth 48h inconclusive, Shiga toxin inh inactive and CHX counter inactive.
C=CCN(CC=C)Cc1c(O)ccc2c(=O)c(-c3ccccc3)coc12 was read as Pf growth 96h inactive, Pf growth 48h inconclusive, Shiga toxin inh inactive and CHX counter inactive.
N/N=C/C(=N\Nc1ccc(Cl)cc1)C(=O)c1ccncc1 was read as Pf growth 96h inconclusive, Pf growth 48h inconclusive, Shiga toxin inh inactive and CHX counter inactive.
`OCCN1CCN(CCC=C2c3ccccc3Sc3ccc(Cl)cc32)CC1` gave Pf growth 96h 4.5µM and Pf growth 48h inconclusive.
`COc1ccc(NC(=S)Nn2cnnc2)c(OC)c1` gave Pf growth 96h inconclusive, Pf growth 48h inactive, Shiga toxin inh inactive and CHX counter inactive.
Screening CC1CCC2(CC1)NC(=O)N(CC(=O)NCc1ccc(F)cc1)C2=O (stereo not drawn) returned Pf growth 96h inconclusive and Pf growth 48h inactive.
Screening COc1ccc(CN2CCN(Cc3ccc(CO)o3)CC2CCO)cc1C (stereo not drawn) returned Pf growth 96h inconclusive, Pf growth 48h inactive, Shiga toxin inh inactive and CHX counter inactive.
Screening Cc1ccc(C(=O)/C=C/c2cc(C#N)n(C)c2C)cc1 returned Pf growth 96h inactive, Pf growth 48h inactive, Shiga toxin inh 80.0 and CHX counter 35.4.
For CCCCCCn1c(CN2CCN(CCO)CC2)nc2c1c(=O)n(C)c(=O)n2C the results were Pf growth 96h inactive, Pf growth 48h inconclusive, Shiga toxin inh inactive and CHX counter inactive.
For c1ccc(-c2noc(-c3ccc4c(c3)OCO4)n2)cc1 the results were Pf growth 96h inactive, Pf growth 48h inactive, Shiga toxin inh 109 and CHX counter 64.
For CCCN(CCC)CCc1cccc2c1CC(=O)N2 the results were Pf growth 96h inactive and Pf growth 48h inactive.
For CC(Oc1ccccc1)C(=O)Nc1nc2c(s1)C(=O)CC(C)(C)C2 (stereo not drawn) the results were Pf growth 96h inactive, Pf growth 48h inactive, Shiga toxin inh inactive and CHX counter inactive.
For Cc1ccc2c(=O)[nH]c(Cc3ccccc3C(=O)O)nc2c1 the results were Pf growth 96h inactive, Pf growth 48h inactive, Shiga toxin inh inactive and CHX counter inactive.
For NC(=S)N/N=C/c1ccc(-c2cccc([N+](=O)[O-])c2)o1 the results were Pf growth 96h inconclusive, Pf growth 48h inconclusive, Shiga toxin inh inactive and CHX counter 14.
For CC(=O)Nc1nnc(Cc2c[nH]c3ccccc23)s1 the results were Pf growth 96h inactive, Pf growth 48h inactive, Shiga toxin inh inactive and CHX counter inactive.
For COc1ccc(/C=N/NC(=O)c2ccn[nH]2)cc1Cn1nc(C)c([N+](=O)[O-])c1C the results were Pf growth 96h inactive, Pf growth 48h inactive, Shiga toxin inh 69 and CHX counter 23.
Cn1c(CCN2CCCCC2)nc2cc(NS(=O)(=O)c3ccc(Cl)cc3)ccc21 was read as Pf growth 96h inactive[5.75 µM], Pf growth 48h 2.08µM, Shiga toxin inh inactive and CHX counter inactive.
`CCCN(c1ccc(OCC)cc1)S(=O)(=O)c1ccc2c(c1)CCN2C(=O)CCC(=O)O` gave Pf growth 96h inactive, Pf growth 48h inconclusive, Shiga toxin inh inactive and CHX counter inactive.
CC(C)COc1ccc(-c2nnc(-c3ccco3)o2)cc1 was read as Pf growth 96h inconclusive, Pf growth 48h inactive, Shiga toxin inh inactive and CHX counter 30.
Screening Cc1cc(C)n2nc(SCC(=O)c3cccs3)nc2n1 returned Pf growth 96h inactive, Pf growth 48h inactive, Shiga toxin inh inactive and CHX counter inactive.
COc1ccc(/C=C/C(=O)C2C(=O)C=C(C)OC2=O)cc1O (stereo not drawn) was read as Pf growth 96h inconclusive, Pf growth 48h inconclusive, Shiga toxin inh inactive and CHX counter 17.
For COC(=O)CCSCC(=O)Nc1ccc(C)c(S(=O)(=O)N2CCCCC2)c1 the results were Pf growth 96h inactive, Pf growth 48h inactive, Shiga toxin inh inactive and CHX counter inactive.
For Cc1nn(-c2ccccc2)c(=S)c2ccccc12 the results were Pf growth 96h inactive, Pf growth 48h inactive, Shiga toxin inh 60 and CHX counter 20.
COc1ccc(Cl)cc1S(=O)(=O)Nc1ncn[nH]1 was read as Pf growth 96h inactive, Pf growth 48h inactive, Shiga toxin inh inactive and CHX counter inactive.
`CCOC(=O)c1cnc(SCc2nc(N)nc(Nc3ccc(F)cc3)n2)nc1N` gave Pf growth 96h inconclusive, Pf growth 48h inactive, Shiga toxin inh inactive and CHX counter 9.5.
O=C(CSCC(=O)Nc1cccc2ccccc12)Nc1cccc2ccccc12 was read as Pf growth 96h inactive, Pf growth 48h inactive, Shiga toxin inh inactive and CHX counter inactive.
CC(=O)c1cccc(NC(=O)C2CCCCC2)c1 was read as Pf growth 96h 1.5µM, Pf growth 48h inactive, Shiga toxin inh inactive and CHX counter inactive.
CC(C)c1ccc(OCC(=O)Nc2ccc3oc(=O)ccc3c2)cc1 was read as Pf growth 96h 3.3µM, Pf growth 48h inactive, Shiga toxin inh inactive and CHX counter inactive.
For CCn1cc(CNC(=O)C2CCC(=O)N(Cc3ccc(Cl)cc3)C2)cn1 (stereo not drawn) the results were Pf growth 96h inconclusive, Pf growth 48h inactive, Shiga toxin inh inactive and CHX counter inactive.
O=C(/C=C\c1ccc(-c2cccc([N+](=O)[O-])c2)o1)N1CCOCC1 was read as Pf growth 96h inactive, Pf growth 48h inactive, Shiga toxin inh 61 and CHX counter 37.
`c1ccc(C2CNCCc3ccccc32)cc1` (stereo not drawn) gave Pf growth 96h 1.7µM, Pf growth 48h inactive[0.00184 µM], Shiga toxin inh inactive and CHX counter inactive.
`O=C(O)c1ccc(S(=O)(=O)NC2CCCCCC2)cc1` gave Pf growth 96h 12µM, Pf growth 48h inactive, Shiga toxin inh inactive and CHX counter inactive.
For Cc1ccnc(-n2c(-c3ccccc3)nc3ccccc3c2=O)c1 the results were Pf growth 96h inactive, Pf growth 48h inactive, Shiga toxin inh inactive and CHX counter inactive.
`Cc1ccc(Cl)cc1N1CCN(C(CC(C)C)c2nnnn2CC2CCCO2)CC1` (stereo not drawn) gave Pf growth 96h inactive, Pf growth 48h inconclusive, Shiga toxin inh inactive and CHX counter inactive.
Screening Cc1cccc(C(=O)O/N=C2\CCS(=O)(=O)c3sccc32)c1 returned Pf growth 96h inconclusive, Pf growth 48h inconclusive, Shiga toxin inh inactive and CHX counter inactive.
Nc1ccc2nc(COc3ccccc3)[nH]c2c1 was read as Pf growth 96h 7.4µM, Pf growth 48h inactive, Shiga toxin inh inactive and CHX counter 9.9.
